The values that follow come from the OligoGym collection.
Note: reference of the scale not given here.

One test concerns the target BOLA1. In words: pooled miR-30 sensor sort-seq; sequence = guide strand. The settings on record: shRNA.
As to TAACATGGAACATCCGGGCTGC, the sensor-assay potency score (higher = more potent) was found to be 0.946. Same read-out and setting: the same measure for TTGACCTGAAGCAAGTTGCTAT: -0.107; for TGAGAGTTCTCTCTCCACTGGG: -0.015; for TGCGAAGCTCTAGCACCTCGGG: -1.19. On the same count and under the same terms, the same measure for TTGCGAAGCTCTAGCACCTCGG: -0.666; for TGGGGGGCTAGTGTCCAGCTGA: -1.56. Same read-out and setting: the same measure for TAGGGGGCTCAGTCCCTCGAAA: -1.29.

The next test has as its target BOP1. Described as above. The settings on record: shRNA.
The sequence ATCCAGGTCAAACCACACCAGC had a sensor-assay potency score (higher = more potent) of -1.99.

For TCAAACCACACCAGCTTGCTAT, the sensor-assay potency score (higher = more potent) is -1.16. The sequence TTGCTATCGTAGCTCCCACAGA showed a sensor-assay potency score (higher = more potent) of -1.14. Same read-out and setting: the same measure for TCTACATTCACCCTCATCTTGC: -0.893; for TTGACGGGCACCAGCAAGGGGT: -1.16; for TTCGTCATCATCCTCACTGCTG: 0.313. Same read-out and setting: the same measure for TTCCTGGATGAAGCGTCCGTAG: -1.83; for TTGTACACCATGCCATGGCAGA: -1.35.

Sequence TTGATGGCGTGCACCATGCGAG displayed a sensor-assay potency score (higher = more potent) of -1.27.

The sequence AGGATCGTCCATCTTGTCCAGG came in with a sensor-assay potency score (higher = more potent) of -2.16.

In turn, TTGGGCATCAGCTTCTTGGTGA registered a sensor-assay potency score (higher = more potent) of 0.503.

On to TAGTCAGGATCGTCCATCTTGT, for which the sensor-assay potency score (higher = more potent) was -0.541.

Another test addresses BRAP. Described as above. The settings on record: shRNA.
Sequence AAAACTATCCGCATCAGCCTGT had a sensor-assay potency score (higher = more potent) of 0.418.

Regarding TAAATATGAATACTCTAACTGT, the sensor-assay potency score (higher = more potent) was -0.208. On the same count and under the same terms, next, TTTTACTTGCAACCAGTCGATG: -1.46. Regarding TTAGTAAATATGAATACTCTAA, the sensor-assay potency score (higher = more potent) was -0.689. Same read-out and setting: next, TAGGAGATCATTTAGTTTGTGC: 0.0397; TTTCCTGAACACCACACTCAAA: -1.71. Turning to TTTAGCTGAGTGCACTTTCTTT, the sensor-assay potency score (higher = more potent) was -0.371. Still for that read-out and setting: the same measure for TCTTCTATTGAGTTGAACTGGC: -0.232. TAATCGCTACTTTCTCTCCTGG: the sensor-assay potency score (higher = more potent) is -0.199. As for TTTCTTTCCACAGACTGCTTTT, the sensor-assay potency score (higher = more potent) was -0.773. TTCTCTATCCGAACTATCTTGT showed a sensor-assay potency score (higher = more potent) of -0.12.

As for TGACATACCGTCCACATCCTAT, the sensor-assay potency score (higher = more potent) was -1.06.

A further test has as its target BRD2. Described as above. The settings on record: shRNA.
In turn, TTGGATTATATGCACAACTCGG gave a sensor-assay potency score (higher = more potent) of -1.15. Still for that read-out and setting: the same measure for TAATTTTGTGATAATCCGGTAG: 0.162; for TACATCAGCAGCAAACTCCTGT: 0.587.

TTATTTACAAGTTAGAATCAAC registered a sensor-assay potency score (higher = more potent) of -0.816. Same read-out and setting: next, TTGTTTTCAAGTCTCCTCTTAA: -0.54; TATAATTTTGTGATAATCCGGT: 0.775. Same read-out and setting: the same measure for TTTGGGATTGGACACCTCCGGG: -1.12.

On to TTCTCATTCGCTTTCTTGGGGG, for which the sensor-assay potency score (higher = more potent) was -0.27. The same measure, in the same setting: the same measure for TGCAGTAACAGCAAGGAGCGGG: -0.301.
